Source: PubChem BioAssay (National Center for Advancing Translational Sciences (NCATS))
Only some compounds are listed: those with a hit (about 2.3% of all), similar ones and a draw of the others.
LASV entry inh: qHTS for Inhibitors of binding or entry into cells for Lassa Virus. Lassa virus pseudotype entry inhibition, cell reporter. AID 540256, 2011. Potency, µM (doses to about 37.9 µM), for the others: at the highest dose activity change, negative = inhibition, usual class: inhibitors. hit rate 1.2% among 300,000; calls by dose curve; tested in HEK293 cells; also: nearly all actives have a fitted effect of over 50% in size
Marburg entry inh: qHTS for inhibitors of binding or entry into cells for Marburg Virus; hit rate 1.8% among 300,000; Potency, µM (highest dose often 37.8 µM), for the others: at the highest dose activity change, negative = inhibition, actives largely listed as inhibitors; AID 540276, 2011; Marburg virus pseudotyped entry inhibition, cell reporter; calls by dose curve; tested in HEK293 cells
AMA1-RON2 inh: qHTS for Inhibitors of AMA1-RON; Towards Development of Antimalarial Drug Lead: Primary Screen; Plasmodium falciparum AMA1 (3D7) - RON2 peptide interaction; AlphaScreen AMA1-biotinylated RON2 peptide binding; Potency, µM (doses to about 58.2 µM), for the others: at the highest dose activity change, negative = inhibition, actives largely listed as inhibitors; hit rate 0.2% among 360,000;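 also: 0% = vehicle wells and -100% = peptide control; nearly all actives have a fitted effect of over 45% in size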
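AMA1 (3D7) with his tag at 25 nM final met compounds first, then biotinylated RON2 peptide at 25 nM; detection used donor plus acceptor beads, 10 µg/mL apiece, read by AlphaScreen after 30 min at room temperature.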
AmpC inh detg: qHTS Inhibitors of AmpC Beta-Lactamase (assay with detergent); AmpC hydrolysis of nitrocefin, absorbance 480 nm, 0.01% Triton; Potency, µM (series often up to 114 µM), without a hit: top-dose activity change, negative = inhibition, most hits filed as inhibitors; hit rate 0.041% among 370,000;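 also: 0% = no-compound wells and -100% = no-enzyme wells; nearly all actives have a fitted effect of over 25% in size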
Target sequence (P00811 whole entry, looked up): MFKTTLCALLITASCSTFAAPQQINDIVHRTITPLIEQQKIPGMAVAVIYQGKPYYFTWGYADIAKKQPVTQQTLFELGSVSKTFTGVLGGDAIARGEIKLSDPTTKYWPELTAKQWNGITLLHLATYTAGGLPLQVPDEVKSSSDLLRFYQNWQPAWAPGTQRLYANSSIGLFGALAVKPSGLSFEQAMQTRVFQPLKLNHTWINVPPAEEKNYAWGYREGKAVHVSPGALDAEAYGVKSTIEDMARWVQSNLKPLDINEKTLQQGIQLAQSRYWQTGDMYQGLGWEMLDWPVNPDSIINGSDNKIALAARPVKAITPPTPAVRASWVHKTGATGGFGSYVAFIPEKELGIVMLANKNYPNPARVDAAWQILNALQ
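AmpC (5.3 nM in the dispensed reagent) in 20 mM phosphate pH 7.0 with 0.01% (detergent screen) or 0.0001% Triton X-100 was preincubated with compounds for 15 min at room temperature. Nitrocefin was then added from an 800 uM solution, and hydrolysis was followed at 480 nm.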
AmpC inh no detg: qHTS Inhibitors of AmpC Beta-Lactamase (assay without detergent). P00811. AmpC nitrocefin hydrolysis, absorbance 480 nm, 0.0001% Triton. Potency, µM (titrated, usually from 57.1 µM), without a hit: top-dose activity change, negative = inhibition, usual class: inhibitors. hit rate 0.52% among 330,000;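 also: plate controls were no compound for no effect and no enzyme for full effect; nearly all actives have a fitted effect of over 20% in size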
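20 mM phosphate pH 7.0 + 0.01% (detergent screen) or 0.0001% Triton X-100; 5.3 nM AmpC reagent; cpd preinc 15 min RT; nitrocefin (800 uM stock) to start; A480 q20 s × 4 min; Activity was normalised to no-enzyme and no-compound control wells.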
* = called active by the depositor; ? = inconclusive; · = not tested or not shown; ! = not active in a repeat; [ ] = dose if it differs, or a comment. Unless noted, calls follow the shape of the dose curve; as a rule, active = well fitted curve in the direction sought with a large enough effect; inconclusive = small, poorly fitted or top-dose-only effect, or another doubt; inactive = no such curve, though single readings can be large; an effect the other way counts as inactive or inconclusive. Unless noted, % is scaled to controls: 0 for no effect and ±100 for the full control effect; potency is read from the fitted curve at half-maximal effect.

SMILES	LASV entry inh	Marburg entry inh	AMA1-RON2 inh	AmpC inh detg	AmpC inh no detg
NC(CSCc1ccccc1Cl)C(=O)O (configuration not stated)	-29%	?	28%	-5%	-30%
O=C(Nc1cccc(-c2nc3ccccc3[nH]2)c1)c1c(F)cccc1F	16%[46.1 µM]	·	·	-3%	·
CC(=O)Nc1ccc(/C=N/Nc2nc3ccccc3[nH]2)cc1	·	1%	56%	0%	-21%
CCCCCC(=O)O[C@]1(C(C)=O)CC[C@H]2[C@@H]3CCC4=CC(=O)CC[C@]4(C)[C@H]3CC[C@@]21C	-18%	10µM*	-7%	-10%	56%
CCC(C)NC(=O)c1c(N)n(/N=C/c2cccnc2)c2nc3ccccc3nc12 (configuration not stated)	-37%	26µM*	23%	?	-1%
CN(C)S(=O)(=O)c1cccc(NC(=O)COC(=O)CCSc2ccc(Cl)cc2)c1	11%	7%	11%	-10%	-29%
C=C(C)COc1ccc(-c2[nH]ncc2Oc2cccc(OC)c2)c(O)c1	1.6µM*	-30%	92%	?	-18%
CCCCCCCC/C=C\CCCCCCCC(=O)NCCc1ccc(O)c(O)c1	9.2µM*	4.5µM*	-4%	?	-54%
CC(C)c1oc(=O)cc2c1[C@@H](O)[C@H]1OC(=O)[C@@]3(C)C[C@@H](O)[C@@H](O)[C@@]2(C)C13 (some centres not stated)	6.5µM*	3.3µM*	1%	?	5%
CC(C(=O)Nc1ccccc1Cl)N(c1ccccc1)S(C)(=O)=O (configuration not stated)	-9%	5%[46.1 µM]	14%	8%	-7%
CN1CCN(Cc2ccc(-c3cc4ncnc(Nc5ccc(OCc6cccc(F)c6)c(Cl)c5)c4s3)o2)CC1	20µM*	·	·	·	·
COCCNc1c(-c2cc3ccc(C)c(C)c3[nH]c2=O)nc2ccccn12	5µM*	?	-17%	6%	-8%
CC1CN(C(=O)c2ccccc2Nc2ccc(SC(F)F)cc2)CC(C)O1 (configuration not stated)	1%	?	7%	-9%	63%
Cc1ccc(C(Nc2ccccn2)c2ccc3cccnc3c2O)cc1 (configuration not stated)	?	?	·	-8%	·
O=C(O)c1cc2c([nH]c1=O)CCCC2	2%	1%[46.1 µM]	1%	-12%	-17%
Cc1ccc(C(=O)Nc2ccc(S(=O)(=O)NCc3ccco3)cc2)cc1	22%	-17%	-6%	5%	-23%
C(=N\Nc1nc2ccccc2s1)/c1ccccn1	0.89µM*	?	12%	3%	34%
CCCN1CCCc2cc(CN(CCCN3CCOCC3)C(=O)Nc3ccc(OCC)cc3)ccc21	?	?	27µM*	?	186%
COc1ccc(NC(=O)N2CCN(c3nc(-c4cccc(OC)c4)cs3)CC2)cc1	?	23µM*	-21%	-4%	-27%
COc1ccc(CN(C(=O)c2nsc(Cl)c2Cl)C(C(=O)NC2CCCC2)c2ccc(C)cc2)cc1 (configuration not stated)	16µM*	?	-8%	-22%	?
C=CCCCC=C(C)[C@H](OCc1ccc(OC)cc1)[C@H](CCC=C(C)C(N)=O)OC	·	10%[14.2 µM]	·	·	·
Cc1ccc(NC(=O)Cn2c(=O)n(CCC(=O)NCc3ccccc3Cl)c(=O)c3ccccc32)cc1	4%[46.1 µM]	-21%[46.1 µM]	·	11%	·
O=C(Nc1ccc(-c2csc(Nc3ccccc3)n2)cc1)c1cccc(C(F)(F)F)c1	·	·	0%	2%	3.5µM*
COc1ccc(NCC(=O)N/N=C/C=C\c2ccccc2)cc1	?	3%	34%	7%	-3%
CC(Nc1cc(C)cc(C)c1)=[N+](C)CCNS(=O)(=O)c1ccc(Cl)cc1	-12%[46.1 µM]	10µM*	-12%	5%	-6%
SMILES	LASV entry inh	Marburg entry inh	AMA1-RON2 inh	AmpC inh detg	AmpC inh no detg
COC(=O)C1=CN(C(C)C)C=C(C(=O)OC)C1c1cc(Br)c(OC)c(OC)c1	4.1µM*	?	54%	-7%	158%
Clc1ccc2c(c1)C(N1CCNCC1)=Nc1ccccc1O2	?	10µM*!	-1%	-4%	83%
CCN(CC)S(=O)(=O)c1cccc(NC(=O)CCSc2ccc(Cl)cc2)c1	13µM*	?	-7%[11.6 µM]	?	-41%
COc1ccc(C(=O)c2c(C(F)(F)F)oc3c2C(=O)c2ccccc2C3=O)cc1	?	3.2µM*	?	1%	-2%
CCNC(=O)C(=O)N/N=C/c1cc([N+](=O)[O-])ccc1O	-27%	?	-14%	7%	-13%
O=Nc1ccc2oc(=O)ccc2c1	?	13µM*	·	·	·
O=C(CN1CCCN(Cc2cccc(F)c2)S1(=O)=O)Nc1ccc2c(c1)OCCO2	-12%[46.1 µM]	·	·	5%	·
CC(=O)Nc1cccc(NC(=O)CSc2cn(CC(=O)N3CCCCCC3)c3ccccc23)c1	-29%[46.1 µM]	·	·	3%	·
COc1cc(NC(=O)Cn2c(=O)ccc3cc(S(=O)(=O)N4CCCC4)ccc32)cc(OC)c1	?	·	·	5%	·
CCN(CC)CCNc1ncnc2c1[nH]c1ccc(OC)cc12	·	-3%	·	4%	59%
COc1cc2c3c(c1)C(C)=CC(C)(C)N3C(=O)C2=O	3%	?	?	-1%	-23%
O=C(CC(=O)c1cc(Cl)ccc1O)c1ccccc1	13µM*	?	36%	?	-58%
C[C@]12N[C@H](Cc3ccccc31)c1ccccc12	7%	14µM*!	1%	·	·
Cc1ccc(NC(=O)N(Cc2c[nH]c3ccccc23)C2CCCCCC2)cc1C	2.5µM*	?	·	-8%	·
S=c1[nH]nc(C2CC2c2ccc(Cl)cc2)n1-c1ccc(Cl)cc1 (configuration not stated)	16µM*	-21%	29%	?	-34%
N#Cc1c[nH]n2c(NC3CCCC3)c(-c3ccc(Br)cc3)nc12	-27%[46.1 µM]	?	·	-1%	·
OCc1ccc(N=Nc2ccccc2)cc1	·	·	-18%	·	·
CCOc1ccc(NC(=O)CCS(=O)(=O)c2cccc3nonc23)cc1	13%[46.1 µM]	?	·	6%	·
Cc1ccc(CNC(=O)C2CCN(S(=O)(=O)c3ccc4c(c3)CC(C)N4C(=O)C3CC3)CC2)cc1 (configuration not stated)	·	·	-13%	-8%	36%
